“And” between values parts separate entries of the source, which are not always exact repeats. Equal values may be shown once. Records with an inconclusive call do not appear. A call without a number means that no potency is given here. More than one record can exist for a structure, and the calls need not agree. The source made the active and inactive calls. The call rests on the fitted dose curve; in most records, active means well fitted curve in the direction sought with a large enough effect in the repeat runs; inconclusive means weak or mixed curves; inactive means no such curve, though single readings can be large; an effect the other way counts as inactive or inconclusive.
What follows are compounds tested against Voltage-gated inwardly rectifying potassium channel KCNH2 (Homo sapiens) (UniProt Q12809) (assay: Human Ether-a-go-go-Related Gene (hERG) channel small molecule antagonists: fluorescence cell-based qHTS assay (AID 1671200;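 further: hERG-expressing U2OS cells given a thallium stimulus after FluxOR II dye loading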)). Details: hERG-U2OS cells, FluxOR thallium flux fluorescence; series mostly up to 76.8 µM.
Voltage-gated inwardly rectifying potassium channel KCNH2 (Homo sapiens), sequence (Q12809 whole entry, looked up): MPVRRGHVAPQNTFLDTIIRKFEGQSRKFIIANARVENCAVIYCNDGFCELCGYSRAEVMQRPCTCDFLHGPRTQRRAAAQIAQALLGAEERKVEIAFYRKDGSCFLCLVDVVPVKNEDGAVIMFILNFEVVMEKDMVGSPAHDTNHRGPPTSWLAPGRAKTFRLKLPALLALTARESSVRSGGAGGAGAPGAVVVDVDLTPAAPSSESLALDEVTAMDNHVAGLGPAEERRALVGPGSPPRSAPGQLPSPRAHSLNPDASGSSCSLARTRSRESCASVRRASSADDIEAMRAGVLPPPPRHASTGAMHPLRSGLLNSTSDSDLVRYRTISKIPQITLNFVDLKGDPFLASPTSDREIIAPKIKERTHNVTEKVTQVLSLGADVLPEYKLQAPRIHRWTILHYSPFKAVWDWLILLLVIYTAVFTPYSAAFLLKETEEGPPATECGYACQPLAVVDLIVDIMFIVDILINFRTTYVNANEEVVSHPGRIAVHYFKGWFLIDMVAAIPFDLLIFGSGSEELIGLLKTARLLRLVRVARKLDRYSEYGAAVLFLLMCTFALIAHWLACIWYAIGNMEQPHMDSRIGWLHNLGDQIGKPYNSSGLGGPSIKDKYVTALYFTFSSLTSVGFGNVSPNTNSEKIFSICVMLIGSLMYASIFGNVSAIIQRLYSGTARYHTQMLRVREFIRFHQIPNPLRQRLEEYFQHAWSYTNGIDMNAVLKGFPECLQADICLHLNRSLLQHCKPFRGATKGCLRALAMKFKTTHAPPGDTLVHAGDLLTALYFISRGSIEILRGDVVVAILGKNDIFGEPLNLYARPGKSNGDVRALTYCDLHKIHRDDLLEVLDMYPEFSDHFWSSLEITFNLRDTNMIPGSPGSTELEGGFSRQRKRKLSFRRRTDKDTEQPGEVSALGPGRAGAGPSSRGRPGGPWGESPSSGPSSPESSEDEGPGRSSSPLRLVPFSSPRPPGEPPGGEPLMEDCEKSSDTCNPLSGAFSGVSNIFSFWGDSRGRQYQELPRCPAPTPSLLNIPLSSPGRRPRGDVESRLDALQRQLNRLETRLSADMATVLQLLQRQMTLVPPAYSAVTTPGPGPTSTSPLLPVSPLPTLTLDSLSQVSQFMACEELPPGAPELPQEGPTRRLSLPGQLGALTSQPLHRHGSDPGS
Method in brief: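 Channel function was assessed by thallium flux. Cells seeded the previous day and kept at 37 C took up FluxOR II dye over 1 h in the dark at room temperature, then sat another 10 min before stimulation.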
Further: nearly all actives have a fitted effect of over 50% in size.

Compound	Potency
CC(C)(Cl)Cl	inactive
OC(O)C(Cl)(Cl)Cl	inactive
CC(C)C#N	inactive
COC(=O)NS(=O)(=O)c1ccc(N)cc1	inactive
O=S(=O)(c1ccc(O)cc1)c1ccc(O)cc1	inactive
Oc1ccccc1Cl	inactive
COC(=O)c1ccccc1N	inactive
O=C1CCCN1	inactive
O=[N+]([O-])c1ccccc1	inactive
CCCCN(CC)C(=O)SCCC	inactive
BrCCBr	inactive
CCN(CC)c1ccccc1	inactive
ClCCBr	inactive
CC1C=[C-]C=C1.[C-]#[O+].[C-]#[O+].[C-]#[O+].[Mn]	inactive
OCCN(CCO)CCO	inactive
c1ccc(-c2ccccc2)cc1	inactive
CCC(C)(CC)c1cc(NC(=O)c2c(OC)cccc2OC)on1	inactive

Each compound was assayed against Cytochrome P450 3A4 (Homo sapiens) (UniProt P08684) (assay: Cytochrome P450 Family 3 Subfamily A Member 4 (CYP3A4) small molecule antagonists: luciferase reporter qHTS assay (AID 1671201; further: potency means the concentration at half of the fitted maximal effect)). Details: P450-Glo CYP3A4 enzyme, luciferin luminescence, 1 h; series mostly up to 115 µM.
Cytochrome P450 3A4 (Homo sapiens), sequence (P08684 whole entry, looked up): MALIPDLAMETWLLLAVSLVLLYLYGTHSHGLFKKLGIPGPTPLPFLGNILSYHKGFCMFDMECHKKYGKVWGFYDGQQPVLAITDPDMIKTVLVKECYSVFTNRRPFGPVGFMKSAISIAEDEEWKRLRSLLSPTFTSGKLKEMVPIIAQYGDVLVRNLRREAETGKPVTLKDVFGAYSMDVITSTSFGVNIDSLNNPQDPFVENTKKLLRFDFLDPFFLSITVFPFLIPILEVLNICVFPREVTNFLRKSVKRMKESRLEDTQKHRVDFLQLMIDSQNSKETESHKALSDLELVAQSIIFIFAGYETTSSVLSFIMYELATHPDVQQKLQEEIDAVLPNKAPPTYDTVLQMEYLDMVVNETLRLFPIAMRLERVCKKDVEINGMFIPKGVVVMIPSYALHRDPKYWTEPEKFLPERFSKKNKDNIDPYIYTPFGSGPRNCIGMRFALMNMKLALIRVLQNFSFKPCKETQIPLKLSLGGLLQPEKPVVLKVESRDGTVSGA
Method in brief: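 Compounds in DMSO were pin-transferred onto CYP3A4 enzyme-substrate mix and held 10 min at room temperature. NADPH regenerating solution started the reaction for 1 h; luciferin detection reagent stopped it, and luminescence was read after 20 min.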

Compound	Potency
C[C@]12CC[C@H]3[C@@H](CC[C@@]45O[C@@H]4C(O)=C(C#N)C[C@]35C)[C@@H]1CC[C@@H]2O	inactive
C=CCO	inactive
CCCN(CCC)N=O	inactive
CCCCCCCCCCCC#N	inactive
CC(C)(Cl)Cl	inactive
OC(O)C(Cl)(Cl)Cl	inactive
Cc1[nH]c(=O)n(C(C)(C)C)c(=O)c1Cl	inactive
CC(C)C#N	inactive
c1cc2c3c(cccc3c1)CC2	inactive
COC(=O)NS(=O)(=O)c1ccc(N)cc1	inactive
O=S(=O)(c1ccc(O)cc1)c1ccc(O)cc1	inactive
CC(NC(C)(C)C)C(=O)c1cccc(Cl)c1 (stereo not drawn)	inactive
C=C(C)CCl	inactive
CC1OC(C)OC(C)O1 (stereo not drawn)	inactive
Oc1ccccc1Cl	inactive
COC(=O)c1ccccc1N	inactive
O=C1CCCN1	7.17 µM (active) and inactive
O=[N+]([O-])c1ccccc1	inactive

Compound	Potency
CC(C)OC(=O)Nc1ccccc1	inactive
CCCCN(CC)C(=O)SCCC	inactive
BrCCBr	inactive
O=[N+]([O-])c1ccc([As](=O)(O)O)cc1	inactive
CCCCOC(=O)c1ccccc1C(=O)OCCCC	inactive
CCN(CC)c1ccccc1	inactive
ClCCBr	inactive
Cc1cc(Cl)ccc1O	inactive
CN(C)CCO	inactive
O=S(=O)(c1ccc(Cl)cc1)c1cc(Cl)c(Cl)cc1Cl	inactive
CC1C=[C-]C=C1.[C-]#[O+].[C-]#[O+].[C-]#[O+].[Mn]	inactive
OCCN(CCO)CCO	inactive
c1ccc(-c2ccccc2)cc1	inactive
CC(C)=C[C@@H]1[C@@H](C(=O)OCc2coc(Cc3ccccc3)c2)C1(C)C	inactive
ClCc1cccnc1	inactive
CCNc1nc(NC(C)C)nc(SC)n1	inactive
CCC(C)(CC)c1cc(NC(=O)c2c(OC)cccc2OC)on1	799 nM (active) and 1.93 µM (active)
CCOP(=S)(OCC)Oc1cnc2ccccc2n1	inactive and 6.33 µM (active)
